KB-3-1 tox: qHTS assay for MDR1-selective chemotherapeutics: Primary screen using the parental adenocarcinoma cell KB-3-1. KB-3-1 viability, CellTiter-Glo ATP luminescence, 72 h. AID 1347075, 2019. Potency, µM (top dose mostly 46.1 µM), actives largely listed as cytotoxic. actives 1.4% (n = 400,000); further: nearly all actives have a fitted effect of over 60% in size
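Parental KB-3-1 viability, qHTS format: 72 h compound exposure, 37 °C; CellTiter-Glo; media-only wells and DMSO plates as controls; concentration-effect fits on corrected data.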
KB-V1 cytotox: qHTS assay for MDR1-selective chemotherapeutics: Primary screen using the drug-selected MDR subline cells KB-V1; actives 3.4% (n = 400,000); Potency, µM (top dose mostly 46.1 µM), actives largely listed as cytotoxic; KB-V1 MDR cells viability, CellTiter-Glo, 72 h; AID 1347076, 2019; further: nearly all actives have a fitted effect of over 60% in size
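Readout: CellTiter-Glo luminescence, 10 min after addition. Cells: KB-V1 MDR subline, 72 h at 37 degrees C with compound. Analysis: corrected, normalized data fitted to concentration-effect curves.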
HT1080-NT tox: qHTS for induction of synthetic lethality in tumor cells producing 2HG: qHTS for the HT-1080-NT fibrosarcoma cell line; Potency, µM (highest dose often 46.1 µM), inactives show at the top dose activity, negative = less viability, hits mostly cytotoxic; actives 1.6% (n = 360,000); AID 686970, 2013; HT-1080-NT fibrosarcoma viability, CellTiter-Glo ATP luminescence, 48 h;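 further: NT is the 2HG producing partner of a matched IDH1 knockdown line; 0% = DMSO-treated cells and -100% = media-only wells without cells; nearly all actives have a fitted effect of over 55% in size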
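Luminescent CellTiter-Glo readout after 48 hours of compound exposure at 37 degrees C defined viability of HT-1080-NT cells. Activity was normalized to DMSO wells and cell-free media wells; concentration-response curves were fitted and assigned curve classes.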
HT1080 IDH1KD tx: qHTS for induction of synthetic lethality in tumor cells producing 2HG: qHTS for the HT-1080-IDH1KD cell line; Potency, µM (series often up to 46.1 µM), without a hit: at the highest dose activity, negative = toxicity, hits mostly cytotoxic; HT-1080 IDH1 knockdown viability, ATP luminescence, 48 h; actives 2% (n = 360,000);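 further: 0% = DMSO wells and -100% = cell-free medium wells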
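% activity derives from luminescence (CellTiter-Glo), normalised to DMSO and no-cell wells. HT-1080-IDH1KD cells, 750/well, had 48 h compound exposure at 37 °C.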
DT40 TDP1 no CPT: qHTS for Inhibitors of human tyrosyl-DNA phosphodiesterase 1 (TDP1): qHTS in cells in absence of CPT; Potency, µM (titrated, usually from 46.2 µM), inactives show at the top dose activity change, negative = growth inhibition, hits mostly inhibitors; DT40 Tdp1-/- hTDP1 cells, no CPT, ATP luminescence, 48 h; actives 15% (n = 420,000); further: nearly all actives have a fitted effect of over 55% in size
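Compound effects on proliferation are scored in DT40 Tdp1-/-;hTDP1 cells in the absence of CPT. ATP levels (CellTiter-Glo luminescence) are recorded after a ≥48 hr, 37 °C incubation.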
DT40 TDP1 CPT: qHTS for Inhibitors of human tyrosyl-DNA phosphodiesterase 1 (TDP1): qHTS in cells in presence of CPT. Potency, µM (top dose mostly 46.2 µM), for inactives: at the top dose activity change, negative = growth inhibition, most hits filed as inhibitors. actives 12% (n = 420,000). chicken DT40 Tdp1-/-;hTDP1 cells + 20 nM CPT, ATP luminescence, 48 h; further: nearly all actives have a fitted effect of over 55% in size
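Chicken DT40 Tdp1-/- cells complemented with human TDP1, 400 cells/well, exposed to compounds plus 20 nM camptothecin for at least 48 h at 37 C; viability read as ATP content by CellTiter-Glo luminescence.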
The depositor's hits bear a star; i = inactive; ? = inconclusive; · = no result shown; [ ] = another dose, or the depositor's remark. Most compounds without a hit are left out; they make up all but 19% or so of the library. The call rests on the fitted dose curve; in most records, active means well fitted curve in the direction sought with a large enough effect; inconclusive means small, poorly fitted or top-dose-only effect, or another doubt; inactive means no such curve, though single readings can be large; an effect the other way counts as inactive or inconclusive. Unless noted, on the % scale 0 is the no-effect control and ±100 the full control effect; potency means the concentration at half of the fitted maximal effect.

SMILES	KB-3-1 tox	KB-V1 cytotox	HT1080-NT tox	HT1080 IDH1KD tx	DT40 TDP1 no CPT	DT40 TDP1 CPT
COc1ccccc1-c1noc(-c2ccc(NCc3cccnc3)c([N+](=O)[O-])c2)n1	i	i	·	·	?	?
CCOC(=O)c1ccccc1NC(=O)CSc1ccc(-c2cccnc2)nn1	i	i	-5.1%	-19.3%	?	-27.4%
C[C@@H]1CN([C@@H](C)CO)S(=O)(=O)c2ccc(Br)cc2O[C@@H]1CN(C)Cc1cccnc1	i	i	-0.1%	-3.9%	-11.9%	-3.8%
CCN(CC)C(=O)CSc1nnc2nnc3cc(Cl)ccc3n12	?	?	?	?	?	-18.7%
CCOC(=O)c1ccc(NC(=O)C2(c3ccc(Cl)cc3)CCCC2)cc1	?	?	-9.8%	-17.1%	?	16.4µM*
O=C(CSc1nc2nc3c(cc2c(=O)n1-c1ccccc1)CCCC3)Nc1cccc2ccccc12	i	i	-11.0%	0.5%	?	-12.9%
Cc1ccc(-c2nc(CS(=O)(=O)CC(=O)N3CCN(c4cccc(C)c4C)CC3)c(C)o2)cc1	i	i	·	·	?	?
O=C1C(=Cc2ccccc2Cl)CCc2ccccc21	20.6µM*	?	?	?	?	-73.8%
O=C1CCCc2nc(N3CCN(Cc4ccccc4)CC3)ncc21	i	20.6µM*	-16.6%	0.1%	-14.9%	?
CCC(C)NCCOCCOc1ccc(Cl)cc1Br (configuration not stated)	i	i	20.6µM*	?	?	?
COc1ccc(C(CCN2CCCC2)c2c(O)cc(OC)cc2OC)cc1 (configuration not stated)	i	i	-3.4%	-1.8%	?	18.4µM*
CCn1ccnc1CN1CCc2c([nH]c3ccccc23)C1C(C)(C)C (configuration not stated)	i	i	-29.2%	?	?	?
COc1ccc(OC)c(Nc2cc3ccccc3c(=O)[nH]2)c1	4.11µM*	23.1µM*	?	18.4µM*	1.84µM*	1.3µM*
Nc1nc(Nc2ccccc2F)sc1C(=O)c1ccccc1	10.3µM*	i	-9.9%	-26.6%	?	11.6µM*
COc1ccc(CC(=O)Nc2ccc3nc(N4CCCCC4)cc(C)c3c2)cc1	i	i	·	·	?	23.1µM*
COc1cc(C(=O)NCC(c2cccnc2)N2CCc3ccccc32)cc(OC)c1OC (configuration not stated)	i	i	·	·	20.6µM*	?
CCOc1cc(NS(=O)(=O)c2ccc(NC(C)=O)cc2)c(OCC)cc1NC(=O)C(C)C	i	?	-6.2%	?	-22.8%	?
COc1ccc(-c2cccc(-c3cc(=O)oc4cc5c(cc34)OCO5)c2)cc1	i	i	5.0%	8.1%	?	?
O=S(=O)(c1cccc(Cl)c1)N1CCC(c2nc3ccccc3[nH]2)CC1	i	8.2µM*	-5.5%	-7.3%	18.4µM*	20.6µM*
CCN(CC)CCNC(=O)c1cc2c(=O)n(C)c3cc(Cl)ccc3c2s1	i	?	·	·	20.6µM*	?
Cc1cc(N2CCN(C)CC2)nc2ccc(NC(=O)c3ccc(C(C)(C)C)cc3)cc12	?	?	·	·	4.61µM*	7.31µM*
Cc1c(-c2ccc(Cl)cc2)noc1C1CCN(CCc2ccccc2)CC1	·	·	·	·	14.6µM*	?
CC(=O)c1cccc(NC(=O)CCc2nc3cccnc3n2Cc2cccs2)c1	i	i	·	·	-107.2%	?
Nc1nc(N)c2cc(Sc3cccc(C(F)(F)F)c3)ccc2n1	?	?	5.8µM*	5.8µM*	1.3µM*	9.2µM*
Cc1cc(Cl)ccc1N=c1ssnc1Cl	?	i	?	23.1µM*	16.4µM*	13µM*
SMILES	KB-3-1 tox	KB-V1 cytotox	HT1080-NT tox	HT1080 IDH1KD tx	DT40 TDP1 no CPT	DT40 TDP1 CPT
Cc1ccc(C)c(OCC(=O)N(C)CC(=O)Nc2ccc(Cl)c(C(F)(F)F)c2)c1	i	i	-20.0%	-28.5%	?	?
CCOc1ccc(CNC(=O)c2cc3oc4ccccc4c3n2C)cc1	?	?	-3.0%	-25.5%	?	?
CC1Cc2ccccc2N1C1=NS(=O)(=O)c2ccccc21 (configuration not stated)	i	i	5.4%	1.0%	-18.8%	-10.0%
O=C(CN1CCN(c2ccc(Cl)cc2)CC1)Nc1ccc(Cl)c(C(F)(F)F)c1	i	i	·	·	16.4µM*	?
C[C@H](O)CNC(=O)c1[nH]cnc1C(=O)Nc1cccc(Cl)c1	i	i	15.9%	8.3%	-26.3%	-12.8%
CCCCCC(=O)N/N=C(\C)c1ccccn1	?	5.17µM*	1.3%	-24.3%	5.8µM*	5.8µM*
COC(=O)N1CCC2(CCN(Cc3ccccc3OC)CC2)CC1	·	·	·	·	-3.6%	-0.5%
Cn1cc(S(=O)(=O)c2ccccc2)c(=O)c2cc(F)c(N3CCCCCC3)cc21	i	i	·	·	?	?
COc1ccc(/C=N/NC(=O)c2csc(-n3nc(C)cc3C(F)(F)F)n2)cc1	7.31µM*	i	-7.8%	1.4%	20.6µM*	?
CC1CCC(NC(=O)C2CCN(c3c4c(nc5ncnn35)CCC4)CC2)CC1 (configuration not stated)	i	?	-13.6%	-21.3%	16.4µM*	?
CCNC(=O)N(C)[C@H]1C[C@H]2c3[nH]c4ccccc4c3CCN2C[C@H]1[C@H](C)O	i	i	11.1%	5.0%	5.1%	-17.4%
Cc1cc(C(=O)N2CCc3c([nH]c4ccccc34)C2c2cccc(Cl)c2)nn1C (configuration not stated)	i	i	-11.1%	-19.9%	?	?
CCc1nn(C(C)C(=O)NCCN2CCN(c3cccc(C)c3C)CC2)c(=O)c2cc3occc3n12 (configuration not stated)	?	i	?	?	16.4µM*	?
CCOc1ccc(S(=O)(=O)N2CCN(c3ccc(C)cc3C)CC2)c2ccccc12	i	?	·	·	·	·
CC(C)CN1C(=O)C(=O)N(CC(=O)NC(C)CCc2ccccc2)C1=O (configuration not stated)	i	i	0.5%	2.0%	-31.6%	-16.9%

Bioassay records: PubChem, National Center for Advancing Translational Sciences (NCATS)
